# Data published in PubChem BioAssay AID1259389 (Center for Chemical Genomics, University of Michigan, 2018).
# The campaign covered roughly 100,000 compounds. About 620 (0.62%) were called active. Rule for the calls: active = z-score of 3 or more in at least 2 runs; inactive = the rest. This excerpt belongs to a sample that is enriched for actives.
# Assay: TAR RNA-Tat peptide displacers, HIV-1, primary screen, biochemical, FRET, FAM/TAMRA-labeled Tat (AID 1259389)
# Conditions: HIV-1 TAR RNA, Tat peptide displacement FRET; stronger effect = higher value
row,Structure (SMILES),z-score
1,CN1C(C(=O)N2CCCc3ccccc32)=CC(c2ccc3c(c2)OCO3)=NS1(=O)=O,2.14 (inactive)
2,Cc1cc(NCc2cccs2)n2nc(Cc3cccc(F)c3)nc2n1,1.34 (inactive)
3,O=C(CSc1ccc(-c2cccs2)nn1)Nc1ccc(Br)cc1,2.14 (inactive)
4,O=C(C1CCN(S(=O)(=O)c2ccc3[nH]c(=O)ccc3c2)CC1)N1CCCC1,0.85 (inactive)
5,CC1CCCC(NC(=O)C2(C)Cn3c(cc4occc43)C(=O)N2Cc2ccc3c(c2)OCO3)C1C (centres undefined),6.96 (active)
6,COc1ccccc1C1Nc2ccc(C(=O)O)cc2C2C3CCC(C3)C12 (centres undefined),8.02 (inactive)
7,Cc1ccc(S(=O)(=O)Nc2ccc3c(c2)oc(=O)n3C)cc1,1.19 (inactive)
8,CCc1nc2nc(CSc3nnc(NC(=O)c4ccccc4)s3)cc(=O)n2[nH]1,2.53 (inactive)
9,COc1cccc(C2Nc3cccc4cccc(c34)N2)c1,21.3 (active)
10,CCC(C)NC(=O)c1ccc(CN2C(=O)C(C)=C(c3ccc(C)cc3)S2(=O)=O)cc1 (centres undefined),1.92 (inactive)
11,O=C(NCc1ccc2c(c1)OCO2)C(=O)c1c[nH]c2ccccc12,-0.39 (inactive)
12,Cc1ccc2cc(-c3noc(CCC(N)=O)n3)c(=O)[nH]c2c1,6.88 (active)
13,CCCCc1nn2c(=O)cc(CSc3n[nH]c(CC(C)C)n3)nc2s1,-1.13 (inactive)
14,O=C1c2ccccc2S(=O)(=O)N1Cc1nnnn1-c1ccccc1,2.08 (inactive)
15,CCOc1ccccc1NS(=O)(=O)c1cc2c3c(c1)C(C)C(=O)N3CCC2 (centres undefined),2.12 (inactive)
16,Cc1nc(-c2ccc(C)c(S(=O)(=O)Nc3ccc(Cl)cc3F)c2)cs1,1.67 (inactive)
17,Cc1ccc(Nc2ncnc3c2cnn3C)c(C)c1,0.03 (inactive)
18,CC(CNc1c(-c2ccc(Cl)cc2)c(=O)c1=O)c1ccccc1 (centres undefined),-0.61 (inactive)
19,Oc1ccc2ncccc2c1C(Nc1ccccn1)c1cccc(Br)c1 (centres undefined),10.7 (inactive)
20,Cc1noc2ncnc(N3CCCC(C(=O)Nc4ccccn4)C3)c12 (centres undefined),0.85 (inactive)
21,CSc1cccc(NC(=O)N2c3ccccc3NC3=C(C(=O)CCC3)C2c2ccco2)c1 (centres undefined),0.6 (inactive)

row,Structure (SMILES),z-score
1,O=C(O)c1[nH]c2ccccc2c1-n1cccc1,13.1 (active)
2,Cc1nc(S(=O)(=O)Nc2ccc(C(C)C)cc2)cn1C,1.64 (inactive)
3,C=CCc1ccccc1OCc1cc(=O)n2nc(-c3ccc(OC)cc3)sc2n1,-1.28 (inactive)
4,COC(=O)c1ccc(C2C(C(=O)OC3CCCC3)=C(C)NC3=C2C(=O)CCC3)cc1 (centres undefined),2.05 (inactive)
5,Cc1ccc2nc(Nc3ncc4c(n3)CC(C)(C)CC4=O)nc(C)c2c1,1.31 (inactive)
6,CCc1ccc(S(=O)(=O)Nc2cccc(-c3ccc(S(C)(=O)=O)nn3)c2)s1,-0.88 (inactive)
7,COc1ccc(Cl)cc1N1CC(O)=C(c2nc3ccccc3n2C)C1=N,0.34 (inactive)
8,Cc1ccc(S(=O)(=O)Nc2cccc(-c3cn4ccccc4n3)c2)cc1C,0.58 (inactive)
9,CCn1c(C(C)N2CCCCC2)nc2ccccc21 (centres undefined),1 (inactive)
10,CSc1nnc(-c2nonc2NC(C)=O)n1C,0.81 (inactive)
11,c1ccc(-c2nnc3sc(-c4ccc5c(c4)OCCO5)nn23)cc1,-0.37 (inactive)
12,CCOC(=O)c1noc2nc(C)nc(Nc3ccccc3)c12,0.17 (inactive)
13,COc1cccc(-c2nc(-c3cc4cc(C)ccc4[nH]c3=O)no2)c1,0.22 (inactive)
14,O=C(CSCc1cnn(-c2ccccc2)c1-n1cccc1)Nc1ccccc1F,1.3 (inactive)
15,O=C(Nc1ccccc1Br)c1cnn(-c2ccccc2)c1-n1cccc1,1.05 (inactive)
16,CCN(c1cccc(C)c1)c1c(-c2ccc(C)c(C)c2)c(=O)c1=O,1.19 (inactive)
17,CCOc1ccc2nc(Nc3ncc4c(n3)CC(c3ccco3)CC4=O)nc(C)c2c1 (centres undefined),13.8 (active)
18,COc1ccc(C2CC(=O)C3=C(C2)Nc2ccccc2NC3c2cccc(Cl)c2)cc1 (centres undefined),-1.58 (inactive)
19,Cc1nn2c(=O)cc(CSc3nnc(COc4ccccc4C)n3C)nc2s1,-1.46 (inactive)
20,Cc1c(C(=O)N2CCC(C)CC2)c(S(=O)(=O)N2CCN(C3CCCCC3)CC2)c(C)n1C,1.14 (inactive)
21,CCCCN(C)S(=O)(=O)c1cc(-c2cc(C)no2)ccc1CC,2.74 (inactive)

row,Structure (SMILES),z-score
1,CCCN1C(=O)c2cc3sccc3n2CC1(C)C(=O)NC1CCC(C)CC1 (centres undefined),1.88 (inactive)
2,C=CCSc1ncc(Cl)c(C(=O)Nc2c(C(=O)Nc3ccc(OC)cc3)oc3ccccc23)n1,1.45 (inactive)
3,CN1C(=O)C[C@H](C(=O)O)C1c1cccnc1 (some centres undefined),1.8 (inactive)
4,CCOC(=O)C1CCN(C2C(=O)c3ccccc3N2C(C)=O)CC1 (centres undefined),1.39 (inactive)
5,O=C1C(=O)N(CCCN2CCOCC2)C(c2ccc(F)cc2)/C1=C(\O)c1ccc(F)cc1 (centres undefined),-0.23 (inactive)
6,CC1CCN(S(=O)(=O)c2ccc3[nH]c(=O)ccc3c2)CC1,-0.99 (inactive)
7,COC(=O)C(=O)c1c(-c2ccc(Br)cc2)[nH]c2ccccc12,1.05 (inactive)
8,O=C(OCc1cc(=O)n2nc(C3CCCCC3)sc2n1)c1ccccc1,0.63 (inactive)
9,CN1C(C(=O)NCc2ccccc2)=CC(c2ccc3c(c2)OCO3)=NS1(=O)=O,3.21 (active)
10,C[C@@H]1O[C@@H](O[C@H]2[C@@H](Oc3cc(O)c4c(c3)O[C@H](c3ccc(O)cc3)CC4=O)O[C@H](CO)[C@@H](O)[C@@H]2O)[C@H](O)[C@H](O)[C@H]1O,2.09 (inactive)
11,CC(C)OC(=O)c1ccc(N2CC(O)=C(c3nc4ccccc4n3C)C2=N)cc1,-0.32 (inactive)
12,CCOC(=O)N1CCN(c2cc(NCCO)c3c4c(onc24)-c2ccccc2C3=O)CC1,2.61 (inactive)
13,Cc1cccc(NC(=O)c2cc3c(s2)-c2ccccc2S(=O)(=O)C3)n1,1.46 (inactive)
14,Cc1cc(C)cc(NC2c3ncccc3C(=O)N2c2ccccc2)c1 (centres undefined),-1.21 (inactive)
15,COc1cc(C2CC(=O)N3CN(c4ccc(Br)cc4)CSC3=C2C#N)ccc1O (centres undefined),24.7 (active)
16,COc1ccc(-c2nn3c(-c4ccccc4)nnc3s2)cc1OC,21 (active)
17,COc1ccccc1C1OC(c2cc(C3CC3)nc3ccccc23)=NN1C(C)=O (centres undefined),1.12 (inactive)
18,O=C1CCCC2=C1C(c1cccs1)N(C(=O)CCC(=O)N1CCOCC1)c1ccccc1N2 (centres undefined),0.78 (inactive)
19,Oc1ccc(-c2csc(Nc3cccnc3)n2)cc1,-0.3 (inactive)
20,Cc1nnc(NC(=O)CN2C(=O)c3cccnc3Sc3ccccc32)s1,1.32 (inactive)
21,CC(C)NC(=O)NCCn1cnc2cc(C(=O)N(C)C)ccc21,-0.27 (inactive)

row,Structure (SMILES),z-score
1,CCOc1ccc2nc(Nc3nc(C)c(CC)c(=O)[nH]3)nc(C)c2c1,2.61 (inactive)
2,Cc1nc2nc(Cc3ccccc3)[nH]n2c(=O)c1C,2.84 (inactive)
3,CCc1cccc(NS(=O)(=O)c2ccc(/C=C/c3onc(C)c3[N+](=O)[O-])cc2)c1,1.16 (inactive)
4,O=C(CSc1nnc2c3ccccc3nc(-c3ccccc3)n12)Nc1ccccc1,0.64 (inactive)
5,Cc1c2c(c(O)c3c(O)cccc13)C(=O)OC2[C@@H]1C(N(C)C)C(O)=C(C(N)=O)C(=O)[C@H]1O (some centres undefined),31 (active)
6,O=S(=O)(c1ccc(Cl)cc1)c1nnn2c1nc(NC1CCCC1)c1sccc12,7.09 (active)
7,COc1ccc(N2CSC3=C(C#N)C(c4cccc(Br)c4)CC(=O)N3C2)cc1 (centres undefined),-0.77 (inactive)
8,O=C(NCc1ccc2c(c1)OCO2)c1sc(=S)n2c1[nH]c(=O)c1ccccc12,8.38 (active)
9,COC(=O)c1ccc([C@@H]2Nc3ccc(F)cc3[C@@H]3C=CC[C@@H]32)cc1,1.86 (inactive)
10,CC1CCCC(NC(=O)C(C)n2ncn3cccc3c2=O)C1C (centres undefined),11 (active)
11,CCN(CC)c1nc2c(S(=O)(=O)c3ccc(Cl)cc3)nnn2c2ccsc12,-1.01 (inactive)
12,Cc1cc(NS(=O)(=O)c2ccc3[nH]c(=O)ccc3c2)ccc1Br,3.75 (active)
13,CC1CCCCN1CCCNC(=O)c1noc2c1CCc1sccc1-2 (centres undefined),1.13 (inactive)
14,CCN1CCN(c2ncnc3sc(C(=O)N4CCC(N5CCCCC5)CC4)c(C)c23)CC1,1.72 (inactive)
15,CC(C)CNc1oc(-c2ccc(S(=O)(=O)N3CCc4ccccc4C3)cc2)nc1C#N,0.36 (inactive)
16,CCSc1ncc(CO)n1Cc1ccc(F)cc1,0.78 (inactive)
17,C=C(C)COc1ccc2oc(C)c(C(=O)OCC)c2c1,0.55 (inactive)
18,CC1CCN(S(=O)(=O)c2ccc3nc(Nc4cc(F)ccc4F)ccc3c2)CC1,1 (inactive)
19,Cc1ccc(C)c(N2CCN(c3ncnc4sc(C(=O)O)c(C)c34)CC2)c1,4.41 (active)
20,Cc1cccc(C(=O)OCc2cc(=O)n3nc(C)sc3n2)c1,-0.36 (inactive)
21,Cc1nc2nc(N3C(=O)CCC3=O)[nH]n2c(=O)c1C,0.34 (inactive)
